Bioassay records from PubChem BioAssay.
G9a inh = qHTS Assay for Inhibitors of Histone Lysine Methyltransferase G9a; actives 8.8% (n = 350,000); Potency, µM (top dose mostly 102 µM), for inactives: at the highest dose activity, negative = inhibition, hits mostly inhibitors; G9a H3K9 monomethylation, AlphaScreen, 2 h; note: % is set by controls: 0 for no effect and ±100 for the full control effect; nearly all actives have a fitted effect of over 75% in size
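Readings reflect AlphaScreen signal from monomethyl-H3K9 antibody detection. HMT at 20 nM; substrate b-H3K9 500 nM; cofactor SAM 20 uM; 2 h RT reaction; compounds tested as titrations in qHTS with 15 min preincubation.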
Sfp PPTase inh = qHTS Assay for Inhibitors of Bacillus subtilis Sfp phosphopantetheinyl transferase (PPTase); AID 1490, 2009; actives 3.5% (n = 310,000); Biochemical Sfp PPTase activity, qHTS; 4'-phosphopantetheinyl transferase ffp (Bacillus subtilis), Q9F4F7; Potency, µM, for the others: largest response in the series, negative = inhibition, hits mostly inhibitors;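 note: the enzyme is Sfp with the accession as filed and its product quenches rhodamine fluorescence; 0% = enzyme reaction without inhibitor and -100% = no enzyme wells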
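Buffer: 50 mM Hepes-Na pH 7.6, 10 mM MgCl2, 0.01% Nonidet P-40, 0.01% BSA. Enzyme 15 nM, pre-exposed to compound 15 min; substrates then added and fluorescence change tracked over 30 min.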
L3MBTL1 block = qHTS Assay for the Inhibitors of L3MBTL1 | Lethal(3)malignant brain tumor-like protein 1 (Homo sapiens), Q9Y468 | AlphaScreen L3MBTL1–H3K9me1 peptide binding | Potency, µM (doses to about 57.1 µM), without a hit: at the highest dose activity, negative = inhibition, usual class: inhibitors | actives 0.66% (n = 230,000) | AID 485360, 2010; note: % is set by controls: 0 for no effect and ±100 for the full control effect; nearly all actives have a fitted effect of over 60% in size
Target sequence (Q9Y468 whole entry, looked up): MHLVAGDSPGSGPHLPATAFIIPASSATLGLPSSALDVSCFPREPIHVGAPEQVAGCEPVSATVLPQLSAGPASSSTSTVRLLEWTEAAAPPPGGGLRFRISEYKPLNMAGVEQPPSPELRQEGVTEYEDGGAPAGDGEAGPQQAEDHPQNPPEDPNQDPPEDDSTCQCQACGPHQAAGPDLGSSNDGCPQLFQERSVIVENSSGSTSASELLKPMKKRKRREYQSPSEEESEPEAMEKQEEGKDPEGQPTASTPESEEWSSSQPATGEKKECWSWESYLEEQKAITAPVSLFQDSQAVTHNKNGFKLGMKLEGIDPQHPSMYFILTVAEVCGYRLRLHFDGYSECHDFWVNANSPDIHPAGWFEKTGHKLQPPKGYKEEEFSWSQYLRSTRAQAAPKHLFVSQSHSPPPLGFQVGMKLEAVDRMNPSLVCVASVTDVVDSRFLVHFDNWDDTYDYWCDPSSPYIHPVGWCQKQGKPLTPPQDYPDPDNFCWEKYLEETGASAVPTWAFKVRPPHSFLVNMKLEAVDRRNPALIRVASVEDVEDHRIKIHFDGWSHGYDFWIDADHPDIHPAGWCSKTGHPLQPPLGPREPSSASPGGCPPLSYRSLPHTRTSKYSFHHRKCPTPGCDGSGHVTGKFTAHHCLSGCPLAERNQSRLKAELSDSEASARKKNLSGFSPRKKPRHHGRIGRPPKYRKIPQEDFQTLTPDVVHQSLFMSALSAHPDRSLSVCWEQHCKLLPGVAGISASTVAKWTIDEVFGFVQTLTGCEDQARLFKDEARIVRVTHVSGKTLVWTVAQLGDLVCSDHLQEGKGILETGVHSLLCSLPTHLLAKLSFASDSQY
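L3MBTL1 (50 nM) pre-complexed 30 min with biotinylated H3(1-15)K9me1 peptide (75 nM), then compounds added for 30 min at room temperature; AlphaScreen streptavidin donor/nickel chelate acceptor beads (10 ug/mL final) read after 30 min dark incubation.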
JMJD2A Tudor inh = qHTS Assay for Inhibitors of JMJD2A-Tudor Domain; AlphaScreen JMJD2A-Tudor / H3K4me3 peptide binding; Potency, µM (top dose mostly 114 µM), inactives show at the highest dose activity change, negative = inhibition, hits mostly inhibitors; actives 4.4% (n = 390,000); AID 504339, 2011; note: % is set by controls: 0 for no effect and ±100 for the full control effect; nearly all actives have a fitted effect of over 50% in size
BAZ2B inh = qHTS Assay for Inhibitors of BAZ2B; Bromodomain adjacent to zinc finger domain protein 2B (Homo sapiens), Q9UIF8; AlphaScreen BAZ2B-H3K14Ac peptide displacement; Potency, µM (doses to about 114 µM), without a hit: at the highest dose activity change, negative = inhibition, actives largely listed as inhibitors; actives 4.4% (n = 360,000); note: % is set by controls: 0 for no effect and ±100 for the full control effect; nearly all actives have a fitted effect of over 60% in size
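AlphaScreen displacement: compounds (up to 110uM) incubated 30 min at room temperature with a preformed 50 nM BAZ2B/50 nM biotinylated H3K14Ac peptide complex in PBS pH 7.4 with Tween-20. Donor and acceptor beads at 10 ug/mL final added, 20 min light-protected before reading.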
HP1b binding inh = HTS for Inhibitors of HP1-beta Chromodomain Interactions with Methylated Histone Tails; Chromobox protein homolog 1 (Homo sapiens), P83916; AlphaScreen HP1-beta / biotin-H3K9me3 peptide binding; Potency, µM (series often up to 114 µM), inactives show at the highest dose activity change, negative = inhibition, usual class: inhibitors; actives 0.56% (n = 390,000); AID 540317, 2011; note: nearly all actives have a fitted effect of over 70% in size
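Compound inhibition of the preformed complex between 50 nM HP1-beta and 50 nM biotinylated H3K9me3 peptide was read by AlphaScreen. Buffer was PBS pH 7.4 with 0.01% Tween-20. Incubations ran 30 min at room temperature, with 10 ug/mL donor/acceptor beads.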
An asterisk follows results filed as active; ? = inconclusive; . = not tested or not shown; [ ] = another dose, or the depositor's remark. In the library only some 12% were active in any assay of this set; here they are far more common. Calls come from the whole dose curve; as a rule, active = well fitted curve in the direction sought with a large enough effect; inconclusive = small, poorly fitted or top-dose-only effect, or another doubt; inactive = no such curve, though single readings can be large; an effect the other way counts as inactive or inconclusive. Potency is the fitted concentration of half-maximal effect.

SMILES	G9a inh	Sfp PPTase inh	L3MBTL1 block	JMJD2A Tudor inh	BAZ2B inh	HP1b binding inh
CCN(C(=O)C(C)Sc1nnc(-c2ccncc2)n1C)C1CCCCC1 (stereo not given)	.	.	0%	2%	.	16%
Cc1ccc([N+](=O)[O-])cc1NC(=S)NC(=O)c1c(Cl)cnn1C	.	45µM*	.	-9%	-7%	20%
COc1cc(/C=C2\OC(=O)c3c(OC)cccc32)ccc1O	14%[59 µM]	3%	.	5%	42%	27%
O=C(COC(=O)c1c[nH]c2ccccc12)Nc1ccccc1	.	.	-4%	-12%	.	5%
CC1Cc2c([nH]c3ccccc23)C(=O)N1 (stereo not given)	.	14%	-5%	-1%	5%	32%
Cc1ccc(C)c(OCC(=O)Nc2ccc(S(=O)(=O)Nc3onc(C)c3C)cc2)c1C	-16%[59 µM]	.	.	-17%	-17%	29%
Cc1ccc(C2C=C(c3ccc(Cl)cc3)Nc3nc(NS(=O)(=O)c4ccccc4)nn32)cc1 (stereo not given)	?	.	.	15%	-1%	52%
CCCCNCCOCCOc1ccc(Cl)cc1Br	7.9µM*	16%	6%	4.5µM*	79µM*	-14%
C=CCOc1c(CNc2ccc(C(=O)O)cc2)cccc1OC	-8%[59 µM]	12%	3%	-17%	-4%	37%
Cn1cnc([N+](=O)[O-])c1Nc1ccc(O)cc1	25µM*	?	-6%	-14%	-17%	12%
N#CC1=C(S)N(c2ccccc2)C2(CCCCC2)NC1=O	?	28µM*	-1%	-12%	?	31%
Cc1c(C(=O)N(C)c2cccc(C(F)(F)F)c2)sc2nc3n(c(=O)c12)CCCCC3	14µM*	.	.	?	32µM*	83%
O=C(CCCN1C(=O)/C(=C/c2ccccc2Cl)SC1=S)N1CCOCC1	19%	-19%	.	22µM*	79µM*	11%
COc1ccc(C2(Nc3cccc(C(=O)O)c3C)C(=O)c3ccccc3C2=O)cc1	4%[59 µM]	.	.	1%	9%[57.1 µM]	20%
CCc1ccc(NC(=O)C2CCN(c3nn4c(=O)cc(C)nc4s3)CC2)cc1	9%[59 µM]	.	.	-8%	-2%	28%
CC(C)CCNC(=O)Nc1cc(C(=O)NCc2cccc(F)c2)ccc1N1CCCC1	4%[59 µM]	.	.	-17%	-4%	-3%
C/C=C/c1ccc(OCCCCN(C)Cc2ccccc2)c(OC)c1	?	-11%	-12%	18µM*	50µM*	?
CC1CN2C(c3ccc([N+](=O)[O-])cc3)=CSC2=N1 (stereo not given)	14%[0.501 µM]	50µM*	2%[2.29 µM]	79µM*	-6%	?
Cc1ccc(-c2nc(CS(=O)CC(=O)N3CCN(c4cccc(Cl)c4)CC3)c(C)o2)cc1 (stereo not given)	?	.	.	?	25µM*	-16%
CCCCOc1ccc(C(=O)NNC(=O)C2C3CCC(C3)C2C(=O)O)cc1 (stereo not given)	1%	?	.	-19%	-13%	31%
